Screening results (PubChem BioAssay)
Sm TGR block – qHTS Assay for the Inhibitors of Schistosoma Mansoni Peroxiredoxins | purified TGR, DTNB reduction, TNB absorbance 405 nm | Potency, µM (series often up to 114 µM), most hits filed as inhibitors | actives 3% (n = 360,000); further: nearly all actives have a fitted effect of over 60% in size
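TGR 20 nM + NADPH 100 uM (dispensed conc.), cpd preinc 15 min RT; start with NADPH (500 uM addition) then DTNB (15 mM addition). Kinetic TNB absorbance, 405 nm filter. Four-parameter Hill fit across titration.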
AmpC inh detg – qHTS Inhibitors of AmpC Beta-Lactamase (assay with detergent) | AmpC hydrolysis of nitrocefin, absorbance 480 nm, 0.01% Triton | Potency, µM (highest dose often 114 µM), actives largely listed as inhibitors | actives 0.041% (n = 370,000); further: nearly all actives have a fitted effect of over 25% in size
Target sequence (P00811 whole entry, looked up): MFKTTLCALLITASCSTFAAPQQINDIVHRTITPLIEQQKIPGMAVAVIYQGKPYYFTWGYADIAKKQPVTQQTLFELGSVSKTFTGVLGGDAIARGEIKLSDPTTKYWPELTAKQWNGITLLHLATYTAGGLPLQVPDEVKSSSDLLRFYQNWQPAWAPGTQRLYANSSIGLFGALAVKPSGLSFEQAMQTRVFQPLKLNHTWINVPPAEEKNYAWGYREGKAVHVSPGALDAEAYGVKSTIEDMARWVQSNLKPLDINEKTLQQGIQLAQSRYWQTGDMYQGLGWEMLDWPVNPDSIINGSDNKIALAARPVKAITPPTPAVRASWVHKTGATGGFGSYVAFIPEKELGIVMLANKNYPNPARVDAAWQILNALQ
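20 mM phosphate pH 7.0 + 0.01% (detergent screen) or 0.0001% Triton X-100; 5.3 nM AmpC reagent; cpd preinc 15 min RT; nitrocefin (800 uM stock) to start; A480 q20 s × 4 min; Activity was normalised to no-enzyme and no-compound control wells.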
SARS PLP yeast – qHTS of Yeast-based Assay for SARS-CoV PLP. actives 0.19% (n = 330,000). AID 485353, 2010. S. cerevisiae expressing SARS-CoV PLpro, growth rescue. Potency, µM (series often up to 32.9 µM), hits mostly activators; calls by dose curve; further: nearly all actives have a fitted effect of over 55% in size
Pf growth 96h – Primary qHTS for delayed death inhibitors of the malarial parasite plastid, 96 hour incubation. P. falciparum luciferase reporter growth, 96 h. Potency, µM (highest dose often 28.7 µM), most hits filed as inhibitors. actives 6.9% (n = 320,000)
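Luminescence readout: decreased luciferase signal marks inhibited growth of reporter-expressing P. falciparum in infected red cells (2% hematocrit, 0.05% parasitemia final), exposed to compound two generations (96 h, 37 C, 5% CO2).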
AmpC no deterg – qHTS Inhibitors of AmpC Beta-Lactamase (assay without detergent); AmpC nitrocefin hydrolysis, absorbance 480 nm, 0.0001% Triton; actives 0.52% (n = 330,000); Potency, µM (series often up to 57.1 µM), hits mostly inhibitors; AID 485341, 2010; P00811; further: nearly all actives have a fitted effect of over 20% in size
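20 mM phosphate pH 7.0 + 0.01% (detergent screen) or 0.0001% Triton X-100; 5.3 nM AmpC reagent; cpd preinc 15 min RT; nitrocefin (800 uM stock) to start; A480 q20 s × 4 min; Activity was normalised to no-enzyme and no-compound control wells.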
Pf growth 48h – Primary qHTS for delayed death inhibitors of the malarial parasite plastid, 48 hour incubation; Potency, µM (highest dose often 28.7 µM), hits mostly inhibitors; actives 5.9% (n = 310,000); P. falciparum luciferase growth in erythrocytes, 48 h
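First compound was added to culture medium, then infected red cells at 0.1% parasitemia and 2% hematocrit (final). After incubation at 37 C under 5% CO2, luciferase detection reagent was dispensed and light output recorded.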
Each line names hits and unclear results; the compound was inactive in the other large screens. Rows were chosen to be rich in hits. Some 12% of all compounds tested hit in one or more screens of this group. Unless noted, the call rests on the fitted dose curve; in most records, active means well fitted curve in the direction sought with a large enough effect; inconclusive means small, poorly fitted or top-dose-only effect, or another doubt; inactive means no such curve, though single readings can be large; an effect the other way counts as inactive or inconclusive.

O=S(=O)(NCCNS(=O)(=O)c1ccc(F)cc1)c1ccc(F)cc1	none (no result: Pf growth 96h)
COc1ccc2cc(/C=C/C(=O)c3ccco3)c(Cl)nc2c1	Sm TGR block 45µM, Pf growth 48h inconclusive (no result: Pf growth 96h)
COc1ccc2nc(N3C(=O)CC(Cc4ccc(C)cc4)C3=O)sc2c1 (stereo not given)	AmpC inh detg inconclusive
O=C(CN1CCC(NC(=O)Cc2ccccc2)CC1)Nc1cccc2ccccc12	Pf growth 96h 8.3µM, Pf growth 48h inconclusive
O=C(c1cc2nc(-c3ccco3)cc(C(F)(F)F)n2n1)N1CCN(c2ccccc2)CC1	Sm TGR block inconclusive, Pf growth 96h inconclusive, Pf growth 48h inconclusive
COCCn1c(SCCCc2ccccc2)nc2c1c(=O)[nH]c(=O)n2C	AmpC inh detg inconclusive, SARS PLP yeast inconclusive, Pf growth 48h inconclusive
Nc1ccc(C(=O)N2CCN(S(=O)(=O)c3ccc4c(c3)OCCO4)CC2)cc1[N+](=O)[O-]	none
COc1cccc(Nc2nnc(-c3cc4ccc(O)cc4oc3=O)s2)c1	none (no result: SARS PLP yeast, Pf growth 96h, AmpC no deterg, Pf growth 48h)
COC(=O)c1cc(C(=O)OCC(=O)N2CCCCC2)cc([N+](=O)[O-])c1	none (no result: Sm TGR block, AmpC inh detg, Pf growth 96h, Pf growth 48h)
COc1ccc(C(=O)c2ccc(Br)cc2)cc1	Pf growth 96h inconclusive, Pf growth 48h 12µM
C/C=C(/C)C(=O)O[C@@H]1c2cc(OC)c(OC)c(OC)c2-c2c(cc3c(c2OC)OCO3)C[C@H](C)[C@]1(C)O	Pf growth 96h inconclusive, Pf growth 48h inconclusive
CCCCn1c(CCC)nc([N+](=O)[O-])c1Sc1ccc(Cl)cn1	Sm TGR block 22µM, Pf growth 96h 15µM, Pf growth 48h 10µM
Cc1ccc(NC(=O)C2CCCN(c3ncnc4onc(C)c34)C2)cc1Cl (stereo not given)	none (no result: SARS PLP yeast, Pf growth 96h, AmpC no deterg, Pf growth 48h)
COc1ccc(-n2c(SCC(=O)Nc3cc(C)on3)nc3c([nH]c4ccccc43)c2=O)cc1	Pf growth 96h inconclusive, Pf growth 48h inconclusive
Cc1ccc2c(c1)c1c(c(=O)n(Cc3ccccc3)c(=O)n1Cc1cccc(F)c1)n2C	none (no result: SARS PLP yeast, Pf growth 96h, AmpC no deterg, Pf growth 48h)
Cc1nn(C)c(Oc2ccccc2)c1CCNC(=O)CCl	Sm TGR block inconclusive, Pf growth 96h 10µM, Pf growth 48h inconclusive
Cc1cc(C)cc(-n2ccn(CC(=O)Nc3ccccc3C(F)(F)F)c(=O)c2=O)c1	none (no result: SARS PLP yeast, Pf growth 96h, AmpC no deterg, Pf growth 48h)
COc1cc(/C=C/c2ccc3c(Br)cc(Br)c(O)c3n2)ccc1O	Pf growth 96h 3.7µM, Pf growth 48h 9.28µM
C=CC1=C(C(=O)O)N2C(=O)[C@@H](NC(=O)/C(=N\OCC(=O)O)c3csc(N)n3)[C@@H]2SC1	none (no result: Sm TGR block, AmpC inh detg, SARS PLP yeast, AmpC no deterg)
COC(=O)CN1C(=O)COc2ccc(S(=O)(=O)N3CCOCC3)cc21	Pf growth 96h 9.28µM
Cc1ccc(O)c(Nc2c3ccccc3nc3ccccc23)c1	Sm TGR block inconclusive, Pf growth 48h inconclusive
CC(C)[C@H](NC(=O)c1ccccc1)C(=O)OCC(=O)c1ccc2c(c1)NC(=O)CO2	Sm TGR block 35µM, AmpC inh detg inconclusive, SARS PLP yeast inconclusive (no result: Pf growth 48h)
COC(=O)[C@@]1(Cc2ccc(F)cc2)[C@H]2c3cc(C(=O)N4CCCC4)n(CCc4c[nH]c5ccc(OC)cc45)c3C[C@H]2CN1C(=O)c1ccccc1	AmpC inh detg inconclusive, Pf growth 96h 1.04µM, Pf growth 48h inconclusive
CN(C)CCCn1c(SCC(=O)N2c3ccccc3Sc3ccccc32)nc2ccccc2c1=O	Pf growth 96h 4.15µM, Pf growth 48h 10.4µM
CC(C)Cn1c(N)c(C(=O)COC(=O)c2cc(-c3ccccc3)nc3ccccc23)c(=O)n(C)c1=O	AmpC inh detg inconclusive, Pf growth 96h 11.7µM, Pf growth 48h inconclusive
COc1ccc2nc(NC(=O)CSCc3c(C)noc3C)sc2c1	AmpC inh detg inconclusive, AmpC no deterg 25.1µM
N#CC1=C(N)C2=C(N3CCCCC3)CCCC2C1(C#N)C#N (stereo not given)	Sm TGR block inconclusive, Pf growth 96h 12µM
COc1ccc([N+](=O)[O-])cc1N(CC(=O)N1CCCC1)S(C)(=O)=O	Pf growth 96h inconclusive (no result: Sm TGR block)
